From the OligoGym collection

Molecular target: CRYGS
Test: pooled miR-30 sensor sort-seq; sequence = guide strand
Conditions: shRNA
Also: reference of the scale not given here.

| Sequence | sensor-assay potency score (higher = more potent) |
| --- | --- |
| AAAGATCTGAATCTTATACTGG | 0.0834 |
| TGAAATTGCTCCATGATGGAAG | -0.169 |
| TACAGGAGTGGATCTCTCGCAT | -0.237 |
| TTAATGGAGTTGCAGCGACTTA | -1.8 |
| AAGATCTGAATCTTATACTGGC | 0.642 |
| TTCATAGAAAGTAATCTTGGTT | -0.0295 |
| TCGCATGTGAAATTGCTCCATG | -0.662 |
| TCGGTGGTTTCATACATCTGAC | -1.43 |
| TCCACTTTAATGGAGTTGCAGC | -1.52 |
| TATACTGGCCTCCACTAGGCAG | -0.983 |
| TTTTTGTCTTCATAGAAAGTAA | -0.778 |
| TGGAGTTGCAGCGACTTAGGTA | -0.835 |
| TGAACAGCTCTGCAGGAGCTGA | -1.21 |
| TCGCAATCACAGTCATAGCGAC | -1.06 |
| TTGAAAATTTTTGTCTTCATAG | -1.17 |
| TGATGGAAGGGCAATCTTCGGT | -1.06 |
